Results on 99 molecules are retold here after PubChem BioAssay AID651558 (National Center for Advancing Translational Sciences (NCATS), 2012).

In all, about 1,200 compounds went through this assay and about 480 (40%) were called active. Another 29% or so got no clear call; they are omitted. Calls come from the whole dose curve; as a rule, active = well fitted inhibition curve with a large enough effect; inconclusive = small, poorly fitted or top-dose-only effect; inactive = no such curve, though single readings can be large or run the other way. The list shows a part of the results.
Potency is the fitted concentration of half-maximal effect.

A short description of the experiment: qHTS Assay to Find Inhibitors of Chronic Active B-Cell Receptor Signaling: Hit Validation in Primary Screen. Note: nearly all actives have a fitted effect of over 75% in size. The conditions noted are these: ABC-DLBCL IkB-luc/CBR ratio luminescence, 4 h; series mostly up to 46.1 µM. In outline: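 TMD8 ABC-DLBCL cells carrying doxycycline-inducible IkBa-green luciferase fusion and free red luciferase, 0.5% FBS, dosed 46 uM–3 nM with doxycycline for 4 h at 37C. Green/red luminescence ratio normalized to basal and 10 uM MG-132.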
Background: In qHTS, concentration-response curves come from the screen itself.
Take `COc1cc2c(cc1OC)-c1cc(Nc3ccccc3)nc(=O)n1CC2`: the Potency is 18.4 µM (active).

Take `O=C(CSc1ncccc1C(=O)O)c1ccc2ccccc2c1`: the Potency entry was “inactive”. Next, `COc1cc(OC)cc(-c2cc3cc4c(cc3cn2)OCO4)c1`: 3.66 µM (active); `CCn1ncc(C2=NOC(C(=O)NCc3ccc(Cl)cc3)C2)c1C` (centres undefined): 8.2 µM (active).

Consider `CC(C)c1ccc(/C=N/NC(=O)c2ccccc2Cl)cc1`, for which the Potency is 20.6 µM (active).

As for `Cc1ccc(CSc2nc3ccccc3cc2C=O)cc1`, the Potency is 2.91 µM (active). `COc1ccc(/C(C)=N/Nc2ncc(Cl)cc2Cl)c(O)c1`: the Potency result is “inactive”. As to `Cc1onc(-c2ccccc2)c1C(=O)Nc1cc(C(F)(F)F)ccc1N1CCOCC1`, the Potency was 20.6 µM (active). Take `CCNC(=S)NNc1ccccc1`: the Potency entry was “inactive”.

Regarding `Cc1cc(Cl)ccc1OCCCC(=O)NO`, the Potency is 16.4 µM (active). To `COc1cc(NC(=O)COC(=O)Cc2ccc(-c3ccccc3)cc2)cc(OC)c1` belongs “inactive”.

As to `COc1ccccc1C(=O)Nc1ccccc1SC(=O)c1ccccc1OC`, the Potency is 7.31 µM (active). For the molecule `Cc1ccc(C(=O)Nc2ncc(Cc3ccc(SC(F)F)cc3)s2)cc1`, the Potency was 1.3 µM (active). `Cc1cn(-c2cccnc2)c(C)c1CNC[C@H]1O[C@@H](n2cnc3c(N)ncnc32)[C@H](O)[C@@H]1O`: the Potency entry was “inactive”. As to `CCOc1ccc(S(=O)(=O)N(CC(=O)NN=C2CCN(C)CC2)c2ccc(C)cc2)cc1`, the Potency result was “inactive”. Take `O=C(OCC(O)CO)c1ccccc1Nc1ccnc2cc(Cl)ccc12` (centres undefined): the Potency is 20.6 µM (active). With `COCCCNC(=O)C(=O)Nc1ccc2c(c1)N(S(=O)(=O)c1cccs1)CCC2`, the Potency was 16.4 µM (active). Regarding `COc1cc(C2C(C#N)=C(N)Oc3cc4c(cc32)OCO4)cc(OC)c1OC` (centres undefined), the Potency was 0.461 µM (active).

On to `CC(/C=C/c1ccccc1)=N\NC(N)=S`, for which the Potency result is “inactive”. `O=C(c1ccc(Br)cc1)c1cc([N+](=O)[O-])ccc1N1CCCCC1`: the Potency is 2.31 µM (active). Next, `N#CC1=C(N)Oc2cc(N)ccc2C1c1cccc(Br)c1` (centres undefined): 4.11 µM (active); `C[C@H](Cc1ccccc1)Nc1ncnc2c1ncn2[C@@H]1O[C@H](CO)[C@@H](O)[C@H]1O`: 0.184 µM (active); `CCOc1ccc(NCc2ccccc2OCc2cccc(F)c2)cc1`: “inactive”. `CC(=O)c1ccsc1-c1c(C)cc2oc(=O)cc(-c3ccccc3)c2c1C`: the Potency result was “inactive”. Turning to `COc1cccc(/C=N/NC(=O)c2[nH]nc3c2CCc2ccccc2-3)c1O`, the Potency is 20.6 µM (active). To `CCN1C(=O)C(O)(C2COC(C)(C)CC2=O)c2cc(Br)ccc21` (centres undefined) belongs 18.4 µM (active); to `COC1=CC(=O)CC(C)C12Oc1c(Cl)c(OC)cc(OC)c1C2=O` (centres undefined), “inactive”.

On to `C(=N\Nc1nc2ccccc2s1)/c1ccccn1`, for which the Potency is 14.6 µM (active). Regarding `O=C(Nc1ncc(Cc2ccc(SC(F)F)cc2)s1)c1ccccc1`, the Potency was 18.4 µM (active). To `CCCc1nnc(NC(=O)CCC(=O)NCCc2ccc(OC)c(OC)c2)s1` belongs “inactive”; to `CCC1CCCCN1C(=S)NC(=O)c1cccs1` (centres undefined), “inactive”. With `C/C(=N\NC(=O)c1ccc(F)cc1)c1ccccn1`, the Potency result is “inactive”. Take `Cc1ccc(N=Nc2c(C)[nH]n(C(N)=S)c2=O)cc1`: the Potency entry was “inactive”.

In the case of `O=C(O)CCCCCCCCc1cn(Cc2ccc(C(=O)c3ccccc3)cc2)nn1`, the Potency entry is “inactive”. For the molecule `COc1ccc(/C=C/C(=O)Nc2ccc(-n3nncc3-c3ccc(OC)c(OC)c3)cc2)cc1OC`, the Potency is 2.31 µM (active).

For `CCOC(=O)N1CCC(NC(=O)CS(=O)(=O)Cc2nc(-c3ccccc3C)oc2C)CC1`, the Potency entry was “inactive”.

On to `COc1ccc(CC(=O)OCC(=O)c2c[nH]c3ccccc23)cc1`, for which the Potency result was “inactive”. To `CCCNS(=O)(=O)c1cccc(C(=O)OCc2cc(=O)oc3cc(OC)ccc23)c1` belongs 9.2 µM (active). Regarding `NC(=S)NN=C1c2ccccc2-c2ccccc21`, the Potency entry is “inactive”. For `COc1ccccc1-n1cnc2cc(NCc3cccs3)ccc21`, the Potency was 16.4 µM (active). As for `CCC(C)NC(=O)c1ccccc1NC(=O)c1ccc(CSc2ccccc2)cc1` (centres undefined), the Potency entry is “inactive”. In the case of `Cc1ccc(Nc2nc(-c3c(C)nc4ncccn34)cs2)cc1`, the Potency was 4.11 µM (active).

Turning to `O=C(NN=C1CCCC1)c1[nH]c2ccc(Cl)cc2c1-c1ccccc1`, the Potency is 13 µM (active). Regarding `S=C(NCc1ccc2[nH]c3c(c2c1)CCCC3)Nc1ccccc1`, the Potency result is “inactive”. Regarding `CCOC(=O)N1CCN(S(=O)(=O)c2ccc(C(=O)Nc3ccc(F)cc3F)cc2)CC1`, the Potency was 20.6 µM (active). On to `CCc1cc2c(SCC(=O)NC3CC3)ncnc2s1`, for which the Potency entry is “inactive”.

With `CN(C)c1ccc2c(c1)OC(N)=C(C#N)C2c1cccc(F)c1` (centres undefined), the Potency is 0.82 µM (active). Take `CS(=O)(=O)C1=C(O)C(=O)N(c2ccccc2)C1c1ccccc1` (centres undefined): the Potency entry was “inactive”. Consider `CC1=NN(C(N)=S)C(=O)C1N=Nc1ccc(F)cc1` (centres undefined), for which the Potency result is “inactive”. For `CCOc1cc(C(=O)N/N=C/C2CC=CCC2)cc(OCC)c1OCC` (centres undefined), the Potency entry is “inactive”. Take `CCCC(=O)O[C@]1(C(=O)CO)CC[C@H]2[C@@H]3CCC4=CC(=O)CC[C@]4(C)[C@H]3[C@@H](O)C[C@@]21C`: the Potency result is “inactive”. In the case of `COc1ccccc1CNS(=O)(=O)c1ccc(-c2cc(C)no2)cc1`, the Potency was 13 µM (active). In the case of `COc1ccc2c(c1)C(C)=CC(C)(C)N2S(=O)(=O)c1ccc(Br)cc1`, the Potency was 3.26 µM (active). Take `CC(O)c1cccc(-c2ccc(CN3C[C@]4(CO)O[C@@H](CO)C[C@@H]4S3(=O)=O)cc2)c1` (some centres undefined): the Potency result is “inactive”. For the molecule `CCOc1ccccc1C(=O)N1CCN(c2cccc(Cl)c2)CC1`, the Potency is 0.517 µM (active). On to `COc1cc(OC)cc(C(=O)NCc2ccc3c(c2)CCN3C(=O)c2ccccc2)c1`, for which the Potency is 10.3 µM (active). To `Oc1ccc(CNc2ccccc2F)c2cccnc12` belongs “inactive”. In the case of `CC1=Nc2cc(C(=O)NCc3ccco3)ccc2Sc2ccc(C)cc21`, the Potency is 1.84 µM (active). `COc1ccc2nc(NC(=S)NC(=O)c3ccco3)sc2c1`: the Potency result is “inactive”. Next, `CCN(CC)c1ccc(Nc2cc3n(c(=O)n2)CCc2cc(OC)c(OC)cc2-3)cc1`: “inactive”; `O=S(=O)(Nc1cccc2ncccc12)c1cccs1`: 5.8 µM (active). As to `CC(=NNC(=O)c1cc(C)nc2ccccc12)c1ccc(N2CCOCC2)cc1`, the Potency result is “inactive”. Regarding `Cc1nnc2ccc(-c3ccc(NS(=O)(=O)c4ccccc4[N+](=O)[O-])cc3)nn12`, the Potency was 20.6 µM (active). For `COc1cc2c(c(OC)c1OC)-c1ccc(OC)c(=O)cc1C(NC(C)=O)CC2` (centres undefined), the Potency was 0.206 µM (active). For `CN(C)c1ccc(-c2nn3c(-c4ccccc4Cl)nnc3s2)cc1`, the Potency is 2.91 µM (active).

As for `O=C(Oc1c(CN2CCOCC2)cc(Cl)c2cccnc12)c1ccccc1Cl`, the Potency result was “inactive”.

With `CCOC(=O)C(C)Oc1cccc2c(=O)n(CC(=O)NCc3ccccc3)ccc12` (centres undefined), the Potency was 4.11 µM (active). To `CCOc1ccc(N(CC(=O)Nc2ccccc2OC)S(=O)(=O)c2ccccc2)cc1` belongs 5.17 µM (active); to `COc1ccc(CN(C)C(=O)Cn2cnc3c(NCc4ccccc4)ncnc32)cc1OC`, “inactive”; to `O=C1N[C@H]2CC=C[C@H]2Nc2ccccc21`, “inactive”.

As to `Cc1ccsc1/C=C/C1=NCCCN1C`, the Potency entry was “inactive”.

In the case of `O=C(N1CCN(c2ccccn2)CC1)N1c2ccccc2Sc2ccccc21`, the Potency is 7.31 µM (active). Next, `COc1cc2c(cc1OC)C(/C(C#N)=N\O)=NC(C)(C)C2`: “inactive”; `Cc1ccc(N2C(=O)c3cccc4c(N)ccc(c34)C2=O)c2cccnc12`: 0.461 µM (active); `Cc1[nH]n(C(N)=S)c(=O)c1N=Nc1ccc2ccccc2c1`: “inactive”. On to `COc1ccc(/C=C2\CCc3ccccc3C2=O)cc1O`, for which the Potency was 13 µM (active). Consider `NC(=O)c1c(NC(=O)CSc2nc(N)cc(=O)[nH]2)sc2c1CCCC2`, for which the Potency was 9.2 µM (active). To `COc1ccccc1NS(=O)(=O)c1ccc(-c2cnc(C3CC3)o2)cc1` belongs “inactive”; to `Cc1cc(C(N)=O)nn1-c1c(Cl)cc(Cl)cc1Cl`, “inactive”; to `CC[C@]12c3[nH]c4cc(CCC(=O)N(C)C)ccc4c3CCN1C(=O)[C@@H](CC(=O)NC/C=C(\C)CCC=C(C)C)C[C@@H]2C(=O)N1CCN(C(=O)c2ccco2)CC1`, “inactive”. As for `COc1ccc(NS(=O)(=O)c2cc(NC(=O)CNC(=O)c3cccc(OC)c3)ccc2C)cc1`, the Potency entry was “inactive”. Turning to `COCCn1c(-c2cccc([N+](=O)[O-])c2)nc2c1c(=O)[nH]c(=O)n2Cc1ccccc1`, the Potency entry was “inactive”.

On to `Cc1cc(C)c2cc(C=O)c(Cl)nc2c1`, for which the Potency is 3.66 µM (active). Take `O=C(CCl)Nc1cccc(S(=O)(=O)NC2=NCCC2)c1`: the Potency was 13 µM (active).

With `COc1ccc(CNC(=O)COc2ccc(C(=O)c3ccc(F)cc3)cc2)cc1`, the Potency is 3.26 µM (active). Next, `Cc1ccc(S(=O)(=O)n2cc(-c3ccccc3)c3ccccc32)cc1`: 3.26 µM (active); `CCN1C(=O)c2cccc3c(S(=O)(=O)Nc4nc(C)cs4)ccc1c23`: 3.66 µM (active). On to `COc1cccc(/C=N/Nc2nc(Nc3ccccc3)nc(-n3nc(C)cc3C)n2)c1O`, for which the Potency is 0.92 µM (active). On to `Cc1ccc(NS(=O)(=O)c2ccc(-c3cnc(C4CC4)o3)cc2)c(C)c1`, for which the Potency was 3.26 µM (active).

Regarding `Cc1ccc(CNC(=O)Cc2ccc(-n3c(=O)[nH]c4ccsc4c3=O)cc2)cc1`, the Potency is 4.11 µM (active). Turning to `COC(=O)c1ccccc1NC(=O)Cn1c(-c2nonc2N)nc2ccccc21`, the Potency was 0.731 µM (active).

Turning to `COc1ccc(CCNCC(O)COc2cccc(Br)c2)cc1` (centres undefined), the Potency result was “inactive”. Consider `CC1CC(C)CN(S(=O)(=O)c2ccc(NC(=O)c3ccc(=O)[nH]c3)cc2)C1` (centres undefined), for which the Potency is 9.2 µM (active). As for `CCOC(=O)C(C)N1C(=O)S/C(=C/c2ccc3c(c2)n(C)c(=O)n3C)C1=O` (centres undefined), the Potency is 18.4 µM (active). As for `O=[N+]([O-])c1cc(/C=N/O)ccc1Sc1ccccc1`, the Potency result is “inactive”. To `O=C(N/N=C/C(Br)=C\c1ccccc1)c1n[nH]c2c1CCC2` belongs 2.06 µM (active). For `O=C(NC(=S)NC1CCSC1=O)c1ccccc1` (centres undefined), the Potency entry was “inactive”. As to `COc1cccc(N2CCN(C(=O)c3ccc(CS(=O)c4ccc(Cl)cc4)o3)CC2)c1` (centres undefined), the Potency is 23.1 µM (active). On to `Oc1ccc(NCc2cccc(OCc3ccccc3)c2)cc1`, for which the Potency result is “inactive”.
